Measured values: paper PMC7862700, “An all-to-all approach to the identification of sequence-specific readers for epigenetic DNA modifications on cytosine”

How the values were obtained:
Assay in all cases: DAPPL (digital affinity profiling via proximity ligation, sequencing); 10 mM Tris-HCl pH 7.5, 50 mM NaCl, 1 mM DTT, 4% glycerol, room temperature, 30 min; GST-TFs on glutathione beads, 16-mer random dsDNA library, 0.1% formaldehyde crosslink after washing; high values mean tight binding
[1] = target: HSF1 (Homo sapiens, UniProt Q00613 1-529); conditions: protein: recombinant; tags: N-terminal GST; chain copies: 3; dsDNA, one strand shown
Sequence of HSF1 (Q00613 whole entry, the tested form may be a part): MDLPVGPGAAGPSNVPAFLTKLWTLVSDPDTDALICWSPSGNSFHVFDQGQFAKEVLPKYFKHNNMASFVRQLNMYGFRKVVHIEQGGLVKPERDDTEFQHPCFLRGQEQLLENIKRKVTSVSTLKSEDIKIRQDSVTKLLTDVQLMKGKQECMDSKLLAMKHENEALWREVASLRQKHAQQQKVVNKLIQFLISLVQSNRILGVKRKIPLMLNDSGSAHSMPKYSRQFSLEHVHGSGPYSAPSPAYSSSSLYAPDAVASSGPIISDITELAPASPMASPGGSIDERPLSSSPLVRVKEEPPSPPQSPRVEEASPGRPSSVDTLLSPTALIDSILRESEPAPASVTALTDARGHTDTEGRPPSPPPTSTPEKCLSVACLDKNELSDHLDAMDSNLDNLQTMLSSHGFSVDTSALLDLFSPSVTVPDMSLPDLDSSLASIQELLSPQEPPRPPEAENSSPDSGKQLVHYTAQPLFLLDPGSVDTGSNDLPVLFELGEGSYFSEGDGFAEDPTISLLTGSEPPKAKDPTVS
Procedure, shortened: (§1)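 Binding signal is each hexamer's read frequency for a factor divided by its frequency in the tag-only sample. The factors were GST-fused human transcription factors from yeast, captured on glutathione beads, DNA-barcoded and pooled with that sample. Pools were incubated with 200 nmole of a random double-stranded 16-mer DNA library in Tris/NaCl/DTT/glycerol buffer at room temperature for 30 min, then washed, crosslinked with 0.1% formaldehyde, proximity-ligated with BsaI/T4 ligase (1 h, 37 °C), PCR-amplified and sequenced on an Illumina NextSeq500.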

[2] = target: T1, ELK1 (Homo sapiens, UniProt P19419 1-428); conditions: protein: recombinant; tags: N-terminal GST; dsDNA, one strand shown
T1 sequence: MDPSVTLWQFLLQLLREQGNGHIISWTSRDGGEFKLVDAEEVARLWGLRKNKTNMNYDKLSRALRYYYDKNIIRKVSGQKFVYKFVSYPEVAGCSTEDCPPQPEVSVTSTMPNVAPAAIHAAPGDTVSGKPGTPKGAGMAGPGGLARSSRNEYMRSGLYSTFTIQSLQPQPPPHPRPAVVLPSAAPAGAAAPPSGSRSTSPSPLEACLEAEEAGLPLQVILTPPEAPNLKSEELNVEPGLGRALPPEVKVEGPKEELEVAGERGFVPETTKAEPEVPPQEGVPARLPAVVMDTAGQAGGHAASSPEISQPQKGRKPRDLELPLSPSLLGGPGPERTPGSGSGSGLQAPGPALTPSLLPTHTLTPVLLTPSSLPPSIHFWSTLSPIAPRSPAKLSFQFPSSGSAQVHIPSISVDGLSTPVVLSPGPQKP
Procedure, shortened: as §1

[3] = target: T2, GABPA (Homo sapiens, UniProt Q06546 1-454); conditions: protein: recombinant; tags: N-terminal GST; dsDNA, one strand shown
T2 sequence: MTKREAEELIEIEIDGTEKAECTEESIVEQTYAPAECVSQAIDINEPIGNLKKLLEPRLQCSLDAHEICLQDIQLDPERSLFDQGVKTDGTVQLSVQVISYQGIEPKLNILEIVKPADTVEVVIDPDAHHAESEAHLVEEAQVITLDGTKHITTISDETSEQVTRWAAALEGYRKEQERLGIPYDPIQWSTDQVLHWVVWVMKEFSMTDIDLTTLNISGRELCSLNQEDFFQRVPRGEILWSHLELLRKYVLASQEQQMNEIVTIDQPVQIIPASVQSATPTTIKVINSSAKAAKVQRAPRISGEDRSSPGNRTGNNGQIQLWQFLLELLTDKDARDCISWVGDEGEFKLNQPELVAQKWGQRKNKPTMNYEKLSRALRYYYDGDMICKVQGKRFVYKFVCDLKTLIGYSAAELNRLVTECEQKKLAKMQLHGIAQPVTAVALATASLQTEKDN
Procedure, shortened: as §1

[4] = target: ELF1 (Homo sapiens, UniProt P32519 1-619); conditions: protein: recombinant; tags: N-terminal GST; dsDNA, one strand shown
Sequence of ELF1 (P32519 whole entry): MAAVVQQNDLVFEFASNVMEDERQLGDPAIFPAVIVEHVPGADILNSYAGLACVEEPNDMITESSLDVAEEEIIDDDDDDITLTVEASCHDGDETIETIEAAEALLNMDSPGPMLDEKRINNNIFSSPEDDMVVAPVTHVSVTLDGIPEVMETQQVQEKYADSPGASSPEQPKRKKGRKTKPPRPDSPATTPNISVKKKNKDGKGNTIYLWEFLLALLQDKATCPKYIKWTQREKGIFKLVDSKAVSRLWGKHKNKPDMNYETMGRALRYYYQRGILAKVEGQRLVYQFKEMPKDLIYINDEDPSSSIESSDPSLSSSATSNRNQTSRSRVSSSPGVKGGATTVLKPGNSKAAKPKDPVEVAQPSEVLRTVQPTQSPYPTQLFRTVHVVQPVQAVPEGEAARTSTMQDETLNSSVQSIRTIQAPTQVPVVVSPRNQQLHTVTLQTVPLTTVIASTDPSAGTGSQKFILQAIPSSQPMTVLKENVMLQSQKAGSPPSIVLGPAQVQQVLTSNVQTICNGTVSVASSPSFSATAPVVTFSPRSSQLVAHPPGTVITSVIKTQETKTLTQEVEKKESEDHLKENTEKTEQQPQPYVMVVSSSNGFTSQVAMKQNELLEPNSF
Procedure, shortened: as §1

[5] = target: SPIB (Homo sapiens, UniProt Q01892 1-262); conditions: protein: recombinant; tags: N-terminal GST; dsDNA, one strand shown
Sequence of SPIB (Q01892 whole entry): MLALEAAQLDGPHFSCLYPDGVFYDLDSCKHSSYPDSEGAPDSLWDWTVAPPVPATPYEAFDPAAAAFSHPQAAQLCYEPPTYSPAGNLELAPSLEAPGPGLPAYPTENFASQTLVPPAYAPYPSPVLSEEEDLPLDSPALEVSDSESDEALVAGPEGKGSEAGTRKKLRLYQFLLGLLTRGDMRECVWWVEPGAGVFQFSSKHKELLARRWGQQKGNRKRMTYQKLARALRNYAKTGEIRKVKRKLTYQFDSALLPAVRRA
Procedure, shortened: as §1

[6] = target: T3, ELK3 (Homo sapiens, UniProt P41970 1-407); conditions: protein: recombinant; tags: N-terminal GST; dsDNA, one strand shown
T3 sequence: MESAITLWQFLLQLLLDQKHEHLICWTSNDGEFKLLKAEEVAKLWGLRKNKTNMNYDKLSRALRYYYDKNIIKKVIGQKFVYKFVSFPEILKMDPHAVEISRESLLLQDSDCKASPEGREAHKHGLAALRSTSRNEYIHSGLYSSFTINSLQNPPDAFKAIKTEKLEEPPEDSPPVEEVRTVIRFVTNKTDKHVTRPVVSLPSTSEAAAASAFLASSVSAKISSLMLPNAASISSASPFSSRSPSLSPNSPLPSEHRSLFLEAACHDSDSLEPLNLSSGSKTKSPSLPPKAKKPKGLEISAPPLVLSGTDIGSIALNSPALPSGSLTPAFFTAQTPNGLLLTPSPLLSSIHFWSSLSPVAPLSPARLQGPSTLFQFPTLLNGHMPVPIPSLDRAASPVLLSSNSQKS
Procedure, shortened: as §1

[7] = target: T4, FEV (Homo sapiens, UniProt Q99581 1-238); conditions: protein: recombinant; tags: N-terminal GST; dsDNA, one strand shown
T4 sequence: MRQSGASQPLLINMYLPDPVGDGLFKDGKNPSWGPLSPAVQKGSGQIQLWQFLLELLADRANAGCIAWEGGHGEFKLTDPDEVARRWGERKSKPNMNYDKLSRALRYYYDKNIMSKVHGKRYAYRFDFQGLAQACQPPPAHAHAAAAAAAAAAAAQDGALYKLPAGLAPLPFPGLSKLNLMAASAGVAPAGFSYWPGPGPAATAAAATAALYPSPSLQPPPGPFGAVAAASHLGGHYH
Procedure, shortened: as §1

[8] = target: T5, SPIC (Homo sapiens, UniProt Q8N5J4 1-248); conditions: protein: recombinant; tags: N-terminal GST; dsDNA, one strand shown
T5 sequence: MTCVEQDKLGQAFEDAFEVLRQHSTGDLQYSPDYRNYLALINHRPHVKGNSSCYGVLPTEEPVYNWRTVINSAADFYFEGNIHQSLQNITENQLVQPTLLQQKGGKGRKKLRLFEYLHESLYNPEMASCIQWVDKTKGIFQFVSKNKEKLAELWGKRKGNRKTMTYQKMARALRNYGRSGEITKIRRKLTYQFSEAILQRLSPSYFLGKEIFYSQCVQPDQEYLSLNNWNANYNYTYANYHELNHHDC
Procedure, shortened: as §1

[9] = target: T6, ELK4 (Homo sapiens, UniProt P28324-2 1-405); conditions: protein: recombinant; tags: N-terminal GST; dsDNA, one strand shown
T6 sequence: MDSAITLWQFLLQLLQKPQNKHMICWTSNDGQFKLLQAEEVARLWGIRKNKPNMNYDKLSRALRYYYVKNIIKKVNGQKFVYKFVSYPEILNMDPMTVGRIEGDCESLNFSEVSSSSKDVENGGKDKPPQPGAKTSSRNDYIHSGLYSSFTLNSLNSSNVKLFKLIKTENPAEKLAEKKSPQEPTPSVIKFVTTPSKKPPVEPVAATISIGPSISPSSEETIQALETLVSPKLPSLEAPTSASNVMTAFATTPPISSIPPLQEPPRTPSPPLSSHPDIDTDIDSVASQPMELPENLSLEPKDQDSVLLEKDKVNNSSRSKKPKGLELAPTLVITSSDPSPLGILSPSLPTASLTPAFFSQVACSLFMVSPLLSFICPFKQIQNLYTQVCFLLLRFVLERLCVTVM
Procedure, shortened: as §1

[10] = target: CRX (Homo sapiens, UniProt O43186 1-299); conditions: protein: recombinant; tags: N-terminal GST; dsDNA, one strand shown
Sequence of CRX (O43186 whole entry): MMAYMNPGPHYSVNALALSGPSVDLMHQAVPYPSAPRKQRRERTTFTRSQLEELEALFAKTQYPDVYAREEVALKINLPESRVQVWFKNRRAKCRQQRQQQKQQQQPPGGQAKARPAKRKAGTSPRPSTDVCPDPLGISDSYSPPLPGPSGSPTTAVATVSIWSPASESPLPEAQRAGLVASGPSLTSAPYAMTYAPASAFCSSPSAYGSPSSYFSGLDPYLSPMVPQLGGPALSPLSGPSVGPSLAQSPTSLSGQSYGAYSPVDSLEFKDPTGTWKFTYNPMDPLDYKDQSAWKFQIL
Procedure, shortened: as §1

[11] = target: T7, ERF (Homo sapiens, UniProt P50548 1-548); conditions: protein: recombinant; tags: N-terminal GST; dsDNA, one strand shown
T7 sequence: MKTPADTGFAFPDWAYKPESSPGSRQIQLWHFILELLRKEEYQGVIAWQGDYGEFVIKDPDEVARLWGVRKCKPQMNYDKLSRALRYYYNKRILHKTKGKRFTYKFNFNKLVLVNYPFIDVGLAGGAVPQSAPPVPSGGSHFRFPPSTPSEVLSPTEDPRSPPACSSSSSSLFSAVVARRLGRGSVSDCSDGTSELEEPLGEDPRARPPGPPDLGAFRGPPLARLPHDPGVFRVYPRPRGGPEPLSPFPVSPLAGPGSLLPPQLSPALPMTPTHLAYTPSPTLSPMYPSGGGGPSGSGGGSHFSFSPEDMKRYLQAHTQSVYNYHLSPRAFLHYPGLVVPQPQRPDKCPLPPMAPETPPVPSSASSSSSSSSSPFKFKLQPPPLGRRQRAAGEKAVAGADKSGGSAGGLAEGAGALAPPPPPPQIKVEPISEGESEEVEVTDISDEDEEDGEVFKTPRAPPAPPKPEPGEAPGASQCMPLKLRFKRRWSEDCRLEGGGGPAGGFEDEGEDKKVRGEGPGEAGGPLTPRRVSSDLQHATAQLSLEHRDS
Procedure, shortened: as §1

[12] = target: T8, ETV3L (Homo sapiens, UniProt Q6ZN32 1-361); conditions: protein: recombinant; tags: N-terminal GST; dsDNA, one strand shown
T8 sequence: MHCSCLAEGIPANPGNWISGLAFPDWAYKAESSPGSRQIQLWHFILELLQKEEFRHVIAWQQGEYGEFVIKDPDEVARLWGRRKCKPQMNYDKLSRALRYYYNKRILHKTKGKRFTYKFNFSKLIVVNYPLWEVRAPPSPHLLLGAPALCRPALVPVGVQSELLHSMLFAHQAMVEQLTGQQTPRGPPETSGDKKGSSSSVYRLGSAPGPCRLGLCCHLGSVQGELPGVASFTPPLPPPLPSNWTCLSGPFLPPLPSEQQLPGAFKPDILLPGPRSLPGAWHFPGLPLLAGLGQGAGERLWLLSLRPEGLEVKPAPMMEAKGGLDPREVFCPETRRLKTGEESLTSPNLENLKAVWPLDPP
Procedure, shortened: as §1

[13] = target: T9, ETS2 (Homo sapiens, UniProt P15036 1-469); conditions: protein: recombinant; tags: N-terminal GST; dsDNA, one strand shown
T9 sequence: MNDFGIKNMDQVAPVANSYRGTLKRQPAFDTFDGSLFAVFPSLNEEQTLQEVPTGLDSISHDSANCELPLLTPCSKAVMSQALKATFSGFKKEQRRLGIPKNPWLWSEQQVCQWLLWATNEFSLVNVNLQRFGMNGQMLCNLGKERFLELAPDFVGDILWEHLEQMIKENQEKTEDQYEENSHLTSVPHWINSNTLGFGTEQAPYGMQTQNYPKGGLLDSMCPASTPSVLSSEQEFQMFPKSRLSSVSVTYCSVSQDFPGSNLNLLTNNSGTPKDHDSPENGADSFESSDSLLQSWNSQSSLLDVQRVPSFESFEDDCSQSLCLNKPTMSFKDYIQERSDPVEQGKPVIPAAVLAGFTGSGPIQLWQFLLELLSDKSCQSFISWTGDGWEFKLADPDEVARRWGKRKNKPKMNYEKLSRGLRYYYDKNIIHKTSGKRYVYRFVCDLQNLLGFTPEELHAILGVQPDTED
Procedure, shortened: as §1

[14] = target: T10, SPDEF (Homo sapiens, UniProt O95238 1-335); conditions: protein: recombinant; tags: N-terminal GST; dsDNA, one strand shown
T10 sequence: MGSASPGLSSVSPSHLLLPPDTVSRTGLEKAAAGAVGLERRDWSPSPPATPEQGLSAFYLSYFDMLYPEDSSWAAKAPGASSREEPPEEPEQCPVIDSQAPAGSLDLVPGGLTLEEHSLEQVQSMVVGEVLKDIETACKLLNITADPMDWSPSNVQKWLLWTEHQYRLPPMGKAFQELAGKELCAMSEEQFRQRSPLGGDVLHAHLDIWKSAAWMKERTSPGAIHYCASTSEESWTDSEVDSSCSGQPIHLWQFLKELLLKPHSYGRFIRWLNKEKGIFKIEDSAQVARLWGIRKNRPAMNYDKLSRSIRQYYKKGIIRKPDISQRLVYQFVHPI
Procedure, shortened: as §1

[15] = target: T11, ETV7 (Homo sapiens, UniProt Q9Y603 1-341); conditions: protein: recombinant; tags: N-terminal GST; dsDNA, one strand shown
T11 sequence: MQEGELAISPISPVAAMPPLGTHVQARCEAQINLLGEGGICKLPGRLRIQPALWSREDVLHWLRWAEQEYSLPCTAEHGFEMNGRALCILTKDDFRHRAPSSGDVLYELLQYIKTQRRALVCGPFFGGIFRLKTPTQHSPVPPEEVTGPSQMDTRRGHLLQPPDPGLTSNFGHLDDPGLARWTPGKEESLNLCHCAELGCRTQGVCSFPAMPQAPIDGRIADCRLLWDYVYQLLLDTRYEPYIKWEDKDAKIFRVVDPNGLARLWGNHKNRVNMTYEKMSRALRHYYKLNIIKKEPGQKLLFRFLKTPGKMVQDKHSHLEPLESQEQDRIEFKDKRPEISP
Procedure, shortened: as §1

[16] = target: T12, ETV3 (Homo sapiens, UniProt P41162-2 1-143); conditions: protein: recombinant; tags: N-terminal GST; dsDNA, one strand shown
T12 sequence: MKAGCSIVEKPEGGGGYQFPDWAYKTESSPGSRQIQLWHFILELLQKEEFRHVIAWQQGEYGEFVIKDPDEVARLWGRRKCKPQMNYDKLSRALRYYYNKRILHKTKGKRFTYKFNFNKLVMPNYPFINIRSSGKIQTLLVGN
Procedure, shortened: as §1

| Sequence | binding signal [1] | binding signal [2] | binding signal [3] | binding signal [4] | binding signal [5] | binding signal [6] | binding signal [7] | binding signal [8] | binding signal [9] | binding signal [10] | binding signal [11] | binding signal [12] | binding signal [13] | binding signal [14] | binding signal [15] | binding signal [16] |
| --- | --- | --- | --- | --- | --- | --- | --- | --- | --- | --- | --- | --- | --- | --- | --- | --- |
| GGAATG | 1.25 fold enrichment (6-mer frequency, TF over GST control) | – | – | – | – | – | – | – | – | – | – | – | – | – | – | – |
| TCGCAT | 1.04 fold enrichment (6-mer frequency, TF over GST control) | 1.06 fold enrichment (6-mer frequency, TF over GST control) | 1.02 fold enrichment (6-mer frequency, TF over GST control) | 1.04 fold enrichment (6-mer frequency, TF over GST control) | 1.06 fold enrichment (6-mer frequency, TF over GST control) | 1.01 fold enrichment (6-mer frequency, TF over GST control) | 1.08 fold enrichment (6-mer frequency, TF over GST control) | 1.02 fold enrichment (6-mer frequency, TF over GST control) | 1.08 fold enrichment (6-mer frequency, TF over GST control) | 1.15 fold enrichment (6-mer frequency, TF over GST control) | 1.07 fold enrichment (6-mer frequency, TF over GST control) | 1.03 fold enrichment (6-mer frequency, TF over GST control) | 1.04 fold enrichment (6-mer frequency, TF over GST control) | 1.03 fold enrichment (6-mer frequency, TF over GST control) | 1.01 fold enrichment (6-mer frequency, TF over GST control) | 1.03 fold enrichment (6-mer frequency, TF over GST control) |
